# Compound activity deposited in PubChem BioAssay by National Center for Advancing Translational Sciences (NCATS).
# A selection: hits, their analogues and other compounds. The true share with any hit is near 10%.
# G9a inh: blocks human histone lysine methyltransferase G9a. 350,000 tested, 8.8% active. AID 504332. Potency, µM (top dose mostly 102 µM), inactives show at the highest dose activity, negative = inhibition, usual class: inhibitors. G9a H3K9 monomethylation, AlphaScreen, 2 h; note: % is set by controls: 0 for no effect and ±100 for the full control effect; nearly all actives have a fitted effect of over 75% in size
#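 AlphaScreen detection with an anti-monomethyl H3K9 antibody quantified product after a 2 h room-temperature reaction containing 500 nM biotinylated H3K9 peptide, 20 µM SAM and 20 nM enzyme, which had been preincubated 15 min with compound.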
# JMJD2A Tudor inh: JMJD2A Tudor domain (human) inhibition; AlphaScreen JMJD2A-Tudor / H3K4me3 peptide binding; Potency, µM (top dose mostly 114 µM), inactives show top-dose activity change, negative = inhibition, most hits filed as inhibitors; 390,000 tested, 4.4% active; note: % is set by controls: 0 for no effect and ±100 for the full control effect; nearly all actives have a fitted effect of over 50% in size
# BAZ2B block: BAZ2B (human) inhibition | Potency, µM (top dose mostly 114 µM), for the others: at the top dose activity change, negative = inhibition, hits mostly inhibitors | Q9UIF8 | 360,000 tested, 4.4% active | AlphaScreen BAZ2B-H3K14Ac peptide displacement | AID 504333; note: % is set by controls: 0 for no effect and ±100 for the full control effect; nearly all actives have a fitted effect of over 60% in size
#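 BAZ2B (50 nM) with biotin-H3(5-23)K14Ac peptide (50 nM) in PBS pH 7.4, 0.01% Tween-20, preformed 30 min, then compound 30 min at room temperature; top concentration 110uM. AlphaScreen streptavidin donor/nickel chelate acceptor beads (10 ug/mL final), 20 min dark, signal read.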
# L3MBTL1 inh: inhibitors of human L3MBTL1; Q9Y468; Potency, µM (titrated, usually from 57.1 µM), without a hit: at the highest dose activity, negative = inhibition, usual class: inhibitors; AID 485360; AlphaScreen L3MBTL1–H3K9me1 peptide binding; 230,000 tested, 0.66% active; note: % is set by controls: 0 for no effect and ±100 for the full control effect; nearly all actives have a fitted effect of over 60% in size
#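 L3MBTL1 (50 nM) pre-complexed 30 min with biotinylated H3(1-15)K9me1 peptide (75 nM), then compounds added for 30 min at room temperature; AlphaScreen streptavidin donor/nickel chelate acceptor beads (10 ug/mL final) read after 30 min dark incubation.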
# GLS inh: glutaminase GLS (human) inhibition; O94925; AID 624170; GLS enzymatic activity, qHTS titration; 410,000 tested, 0.21% active; Potency, µM (titrated, usually from 45.5 µM), inactives show top-dose activity change, negative = inhibition, actives largely listed as inhibitors; note: % is set by controls: 0 for no effect and ±100 for the full control effect
# Target sequence (O94925 whole entry, looked up): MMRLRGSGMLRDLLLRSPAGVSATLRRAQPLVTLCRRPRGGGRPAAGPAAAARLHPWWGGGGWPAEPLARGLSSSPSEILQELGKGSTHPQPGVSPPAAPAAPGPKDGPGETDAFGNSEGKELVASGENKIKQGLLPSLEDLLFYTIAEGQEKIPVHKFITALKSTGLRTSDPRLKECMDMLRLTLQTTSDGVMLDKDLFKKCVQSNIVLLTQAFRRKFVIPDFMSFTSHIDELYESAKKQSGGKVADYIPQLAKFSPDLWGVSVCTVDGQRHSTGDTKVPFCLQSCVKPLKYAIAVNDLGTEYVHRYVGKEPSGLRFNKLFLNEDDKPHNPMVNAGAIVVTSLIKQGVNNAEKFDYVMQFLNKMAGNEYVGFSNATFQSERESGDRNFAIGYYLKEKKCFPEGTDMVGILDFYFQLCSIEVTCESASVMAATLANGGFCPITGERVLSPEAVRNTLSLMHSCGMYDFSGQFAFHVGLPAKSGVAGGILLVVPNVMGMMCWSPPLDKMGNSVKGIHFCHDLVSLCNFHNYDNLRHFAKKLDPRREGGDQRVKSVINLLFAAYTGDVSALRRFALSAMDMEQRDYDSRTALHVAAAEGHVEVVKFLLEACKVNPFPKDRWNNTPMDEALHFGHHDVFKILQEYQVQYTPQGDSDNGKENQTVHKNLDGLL
#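 Read-out is an Amplex red fluorescence increase coupled through glutamate oxidase and HRP, measured before and after 30 min room-temperature incubation. hKGA is in 45 mM KH2PO4 (pH 8.2) with 0.02% Tween-20; glutamine added as 1mM solution.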
# HP1b binding inh: inhibitors of HP1-beta chromodomain binding to methylated histone tails; AlphaScreen HP1-beta / biotin-H3K9me3 peptide binding; Potency, µM (top dose mostly 114 µM), without a hit: at the top dose activity change, negative = inhibition, hits mostly inhibitors; 390,000 tested, 0.56% active; AID 540317; note: nearly all actives have a fitted effect of over 70% in size
#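 Compound inhibition of the preformed complex between 50 nM HP1-beta and 50 nM biotinylated H3K9me3 peptide was read by AlphaScreen. Buffer was PBS pH 7.4 with 0.01% Tween-20. Incubations ran 30 min at room temperature, with 10 ug/mL donor/acceptor beads.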
# An asterisk follows results filed as active; u = inconclusive; x = no result shown; [ ] = another dose, or the depositor's remark. Calls come from the whole dose curve; as a rule, active = well fitted curve in the direction sought with a large enough effect; inconclusive = small, poorly fitted or top-dose-only effect, or another doubt; inactive = no such curve, though single readings can be large; an effect the other way counts as inactive or inconclusive. Potency is the fitted concentration of half-maximal effect.
SMILES,G9a inh,JMJD2A Tudor inh,BAZ2B block,L3MBTL1 inh,GLS inh,HP1b binding inh
COc1ccc(S(=O)(=O)NCc2ccccn2)cc1NC(=O)c1ccccc1,-44.8%,-2.8%,-23.9%,x,-12.5%,7.5%
COc1ccccc1C=CC(=O)C=Cc1ccccc1OC,x,-27.8%,x,x,8.0%,0.3%
COc1cc(NC(=S)N2CCN(c3ccccn3)CC2)c(OC)cc1Cl,15.8µM*,u,-25.7%,-1.1%,7.5%,-38.0%
CCc1ccccc1S(=O)(=O)Cc1ccc(C(=O)NCCc2ccc(C)cc2)o1,3.3%[59 µM],20µM*,-1.9%,x,-3.4%,48.7%
C=CCN1C(=O)c2ccc(C(=O)N(C)CC(=O)Nc3c(C)cccc3C)cc2C1=O,50.1µM*,-7.5%,1.0%,3.8%,16.6%,7.9%
CC(C)OC(=O)c1cc(NC(=O)C2C3C=CC(O3)C2C(=O)O)cc(C(=O)OC(C)C)c1 (stereo not given),50.1µM*,u,u,x,7.0%,73.3%
NC(=O)C1CCN(c2c([N+](=O)[O-])cc(C(F)(F)F)cc2[N+](=O)[O-])CC1,x,-9.4%,-6.7%,3.3%,3.2%,16.7%
CC(C)(C)c1ccc(OCCC(=O)OCC(=O)Nc2ccc(N3CCOCC3)cc2)cc1,44.7µM*,-11.0%,9.2%,-0.4%,-9.5%,28.5%
COc1nccnc1NS(=O)(=O)c1ccc(N=Cc2c(C)[nH]n(-c3ccc(C)c(C)c3)c2=O)cc1,44.7µM*,u,u,-10.7%,8.3%,-13.1%
Cc1ccc(N2C(N)=C(C#N)C(c3ccsc3)C3=C2CC(C)(C)CC3=O)cc1 (stereo not given),60.1%[12.7 µM],-30.3%,-36.1%,1.6%,13.8%,39.3%
O=C(CSC1=Nc2ccccc2N=C(c2ccc(F)cc2)C1)Nc1cccc(C(F)(F)F)c1,3.4%[59 µM],-23.3%,-14.6%,x,8.6%,6.8%[57 µM]
COc1cccc(/C=C2\SC(=S)N(N3C(=O)CCCC3=O)C2=O)c1,22.4µM*,-85.2%,25.1µM*,-9.9%,-7.4%,u
COc1ccc(S(=O)(=O)N2CCN(S(=O)(=O)c3c(F)cccc3F)CC2)cc1,5.2%[12.7 µM],-17.8%,-12.2%,-13.4%,x,x
O=C(CCCN1C(=O)c2cccnc2Oc2ccc(Cl)cc21)NCc1ccccc1F,-3.8%[59 µM],-16.2%,1.0%,x,-9.4%,7.9%
COc1cccc(CN2CC(C(=O)NCCc3ccc(C)o3)CCC2=O)c1 (stereo not given),39.8µM*,-16.6%,-20.5%,x,4.9%,-6.9%
COc1ccccc1S(=O)(=O)N1CCN(c2nc(-c3cccs3)nc3ccccc23)CC1,x,-13.6%,x,x,x,37.5%
COc1ccccc1CCNC(=O)c1nccnc1C(=O)O,35.5µM*,-3.1%,-25.4%,x,-3.9%,14.4%
C/C(=N\N1CCN(Cc2ccccc2Cl)CC1)c1ccc(F)cc1,x,-11.7%,-12.6%,-1.4%,8.0%,24.6%
COc1ccccc1C(=O)N(C)CC(=O)Nc1ccc(N2CCOCC2)cc1,u,-15.2%,0.7%,1.7%,22.7%,20.9%
NC(=O)c1ccc(-c2ccc(Br)cc2)o1,50.1µM*,-27.7%,-35.4%,-5.1%,-0.3%,-15.2%
CCOC(=O)c1csc(N)c1-c1ccc([N+](=O)[O-])cc1,11.2µM*,u,u,x,1.0%,-27.8%
CCC(=O)NC(c1cc(Cl)c2ccccc2c1O)C(C)C (stereo not given),-1.6%[0.501 µM],2.1%,-9.4%,8.0%,1.8%,66.8%
COC(=O)/C(C#N)=C/c1ccc(-c2ccc(S(N)(=O)=O)cc2)o1,8.3%[12.7 µM],-10.2%,u,x,-1.3%,-0.7%
CSc1ccc(C2Nc3cccc4cccc(c34)N2)cc1,23.3%[0.501 µM],17.8µM*,50.1µM*,-1.7%[2.29 µM],21.4%,17.8µM*
Cc1ccc(NC(=O)c2ccc(NC(=O)C3CCCC3)cc2)c(C)c1,x,-8.2%,x,x,x,50.2%
SMILES,G9a inh,JMJD2A Tudor inh,BAZ2B block,L3MBTL1 inh,GLS inh,HP1b binding inh
Cc1ccc(OCc2nnc(SCC(=O)O)n2N)cc1,107.6%[59 µM],-15.2%,u,-1.3%,-2.0%,27.9%
O=C(NCC(c1ccco1)S(=O)(=O)c1cccs1)c1ccc(Cl)cc1 (stereo not given),-26.4%[59 µM],-14.6%,-8.3%,x,0.9%,27.9%
COc1ccc(C)cc1NS(=O)(=O)c1ccc2c3c(cccc13)C(=O)N2,-37.1%[59 µM],56.2µM*,-20.7%,x,10.1%,-59.4%
CC1=CC(C)(C)NC(=S)N1c1cc(C)cc(C)c1,-7.0%[59 µM],-15.1%,-34.2%,x,0.8%,22.8%
Cc1onc(-c2ccccc2)c1-c1n[nH]c(=S)n1-c1ccccc1Cl,23.2%[0.501 µM],-28.1%,-25.6%,-2.1%,-8.5%,21.7%
Cc1cc(-c2csc(NC(=O)c3cc4ccccc4o3)n2)c(C)n1C,-11.9%[59 µM],-20.7%,-1.6%,u,-20.9%,-4.4%
Cn1c(=O)n(CCOc2ccc(Cl)cc2Cl)c2ccccc21,u,-6.9%,6.5%,x,0.8%,14.1%
COc1ccc(C(=O)NCCSc2c[nH]c3ccccc23)cc1OC,-39.1%[59 µM],-21.5%,-29.5%,x,-6.3%,20.9%
O=C1CC(c2nc3ccccc3n2CCCCOc2ccccc2)CN1c1ccccc1Cl (stereo not given),-15.0%[59 µM],-18.8%,-31.9%,x,-12.7%,35.6%
O=C(CN1C(=O)c2cccc3cccc1c23)Nc1cccc(F)c1,-4.7%[59 µM],-18.2%,-3.6%,x,-6.1%,28.7%
Cc1ccccc1NC(=O)CSc1nc2c(oc3ccccc32)c(=O)n1Cc1ccco1,-25.7%[59 µM],-10.2%,2.3%,x,-11.1%,31.0%
COc1ccccc1N1CCN(S(=O)(=O)c2c(C)sc3ncn(CC(=O)N(C)c4ccc(C(C)C)cc4)c(=O)c23)CC1,-47.8%[59 µM],-26.3%,-11.2%,x,-3.3%,20.9%
COCc1cc(C)nc2c1C(=O)NC(c1ccc(NC(C)=O)cc1)N2Cc1ccccc1 (stereo not given),-29.8%[59 µM],-6.0%,-11.3%,x,5.3%,19.5%
O=C(Cc1ccccc1)NS(=O)(=O)c1ccccc1,x,x,x,x,-1.1%,x
COc1ccc(-c2cn[nH]c2N)c(OC)c1,33.4%[59 µM],-31.1%,-9.9%,-7.6%,18.4%,18.2%
CCC(=O)N1CCc2cc(S(=O)(=O)NC(CC(C)C)C(=O)Nc3cccc(C)c3C)ccc21 (stereo not given),5.2%[59 µM],3.3%,x,x,-12.2%,36.2%
CC(C)N1CCc2c(sc(NC(=O)c3ccc(C(=O)c4ccccc4)cc3)c2C(N)=O)C1,x,56.2µM*,u,x,-1.5%,-18.5%
CCOC(=O)C1CCN(CC(C)(C)NS(=O)(=O)c2ccc(Cl)cc2)CC1,11.2µM*,3.16µM*,50.1µM*,x,-2.3%,79.4µM*
C=CC[C@H]1Cc2c(cccc2[N+](=O)[O-])[C@H](CC=C)N1,-10.1%[59 µM],-30.8%,39.8µM*,x,0.3%,25.9%
